Among the data in PubChem BioAssay AID651826 (Vanderbilt Specialized Chemistry Center, 2012) are inhibition values, retold here.

A word on the inhibition: it is the drop in the measured response relative to a control, in per cent.

A short description of the test: radioligand displacement at GPCRs, transporters, channels – biochemical, Ricerca panel, radioligand binding, selectivity assay for E-cadherin project, profiling panel (AID 651826). To be noted: Ricerca radioligand binding/enzyme panel, % inhibition, at 10 µM, stronger effect = higher value. (Displacement assays read how much labelled ligand stays bound in the presence of the test substance.)

Active and inactive are the calls of the source.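 The calls were made as follows: active = inhibition above 50% of specific binding or functional response at a panel target; inactive = the rest.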

Turning to `O=C(NCCCNC(=O)c1ccc[nH]c1=O)c1cc(-c2ccccc2)on1`, the inhibition is 74% (active). Besides, the inhibition (measured here: 5-HT1A binding) was -4%. In addition, the inhibition (measured here: GABAA muscimol site binding) came out at 20%. Moreover, the inhibition (measured here: adenosine A1 binding) came to 71%. Besides, the inhibition (measured here: cannabinoid CB1 binding) was -23%. Further, the inhibition (measured here: dopamine D3 binding) was found to be 18%. For the same compound, the inhibition (measured here: dopamine transporter binding) was 31%. For the setting “measured here: hERG channel binding”, the inhibition was found to be 13%. The inhibition (measured here: mu opioid binding) is -5%. Also, where the note is “measured here: muscarinic M1 binding”, the inhibition worked out at 9%. Further, the inhibition (measured here: norepinephrine transporter binding) worked out at 13%. In addition, the inhibition (measured here: serotonin transporter binding) came to 10%. In addition, the inhibition (measured here: sigma1 receptor binding) came to 47%.
